# Results taken from PubChem BioAssay (Tox21).
# Records with an inconclusive call do not appear. Entries that show only a call come without a potency. Unmarked numbers belong to inactive results. Active and inactive are the calls of the source. Unless noted, calls come from the whole dose curve; as a rule, active = well fitted curve in the direction sought with a large enough effect in the repeat runs; inconclusive = weak or mixed curves; inactive = no such curve, though single readings can be large; an effect the other way counts as inactive or inconclusive.
# What was measured:
# [1] = qHTS assay to identify small molecule antagonists of the vitamin D receptor (VDR) signaling pathway - cell viability counter screen (AID 743225); note: nearly all actives have a fitted effect of over 50% in size; note: potency is the fitted concentration of half-maximal effect
# Outline: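 Cytotoxicity counter screen read by CellTiter-Glo luminescence (30 min, room temperature) in the same wells as the VDR-bla antagonist readout. HEK 293T VDR-UAS-bla cells had 16 h at 37C with compound and 3 nM (final) 1-alpha,25-dihydroxyvitamin D3, then 2 h with FRET substrate.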
# [2] = qHTS assay to identify small molecule agonists of the NFkB signaling pathway - cell viability counter screen (AID 1159515; calls by dose curve; note: nearly all actives have a fitted effect of over 55% in size)
# Outline: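 Viability in NFkB-bla ME-180 cells was measured by CellTiter-Glo luminescence, 30 min room temperature, in wells already treated 5 hr with compounds and read for reporter FRET.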
# [3] = qHTS assay to identify small molecule agonists of the endoplasmic reticulum stress response signaling pathway (AID 1159516; active = well fitted activation curve with a large enough effect in the signal ratio in the repeat runs, not every such curve was filed as active; the % refers to the signal ratio)
# Outline: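 ER stress element reporter (bla) in HeLa. 1,500 cells/well, overnight attachment; 5 hr compound; 2 hr RT substrate; dual-emission fluorescence.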
# [4] = qHTS assay to identify small molecule agonists of the endoplasmic reticulum stress response signaling pathway - cell viability counter screen (AID 1159517; calls by dose curve;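 note: HeLa cells carrying an ER stress response element beta-lactamase reporter; nearly all actives have a fitted effect of over 50% in size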)
# Outline: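 Luminescence readout: CellTiter-Glo, 30 min RT, same wells as the ESRE-bla reporter read. HeLa ESRE-bla, 1,500 cells/well, o/n 37 C; cpd 5 hr 37 C/5% CO2.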
# [5] = qHTS assay to identify small molecule agonists of the AP-1 signaling pathway - cell viability counter screen (AID 1159525; calls by dose curve; note: nearly all actives have a fitted effect of over 55% in size; note: potency is the fitted concentration of half-maximal effect)
# Outline: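 ME-180 AP-1-bla, 2500 cells/well, Opti-MEM + 0.5% dialyzed FBS; overnight 37 °C; cpd 15-pt titration, 5 h 37 °C; CellTiter-Glo 30 min RT; luminescence read; normalised to TOAB and DMSO controls.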
# [6] = qHTS assay to identify small molecule agonists of the AP-1 signaling pathway (AID 1159526; calls by dose curve)
# [7] = qHTS assay to identify small molecule antagonists of the retinoid acid receptor (RAR) signaling pathway - cell viability counter screen (AID 1159551); note: nearly all actives have a fitted effect of over 35% in size
# Outline: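 Following overnight attachment, C3RL4 reporter cells received DMSO-dissolved compounds and then retinol (1 uM final). Six hours later at 37 C, ATP content was measured by CellTiter-Glo luminescence.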
# [8] = target: Nuclear receptor ROR-gamma (Homo sapiens) (UniProt P51449); assay: qHTS assay to identify small molecule antagonists of the retinoid-related orphan receptor gamma (ROR-gamma) signaling pathway (AID 1159521; note: nearly all actives have a fitted effect of over 50% in size; note: potency is the fitted concentration of half-maximal effect)
# Outline: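 Antagonist read-out: drop in luminescence (ONE-Glo) from an RORE-LUC reporter in CHO cells with doxycycline-inducible ROR-gamma; 2 hr compound pretreatment, 1 uM doxycycline, 16 hr incubation at 37 C.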
# [9] = qHTS assay to identify small molecule agonists of the RXR signaling pathway - cell viability counter screen (AID 1159529); note: nearly all actives have a fitted effect of over 50% in size; note: potency is the fitted concentration of half-maximal effect
# Outline: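 CellTiter-Glo luminescence gave viability in the wells also read for beta-lactamase. Cells (RXR-alpha-UAS-bla HEK 293T, 2% charcoal-stripped FBS medium) had 5 hr plating, then 16 hr compound exposure at 37 C; tetraoctyl ammonium bromide served as positive control.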
# [10] = qHTS assay to identify small molecule antagonists of the retinoic acid receptor (RAR) signaling pathway (AID 1159552; note: nearly all actives have a fitted effect of over 50% in size)
# Outline: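 Luminescent RARE reporter read-out in C3RL4 cells: 6 hr co-treatment at 37 C of test compounds with retinol at 1 uM final. Cells plated overnight beforehand; luciferase reagent incubated 30 min at room temperature before reading.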
# [11] = qHTS assay to identify small molecule agonists of the retinoic acid receptor (RAR) signaling pathway (AID 1159553); settings: C3RL4 RARE luciferase reporter, agonist, 6 h; activation: at 73.3 µM (top of the series) unless noted; note: potency is the fitted concentration of half-maximal effect
# Outline: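 Cell line C3RL4, RARE luciferase reporter. Treatment: compounds in DMSO, 6 hr, 37 C, 5% CO2, after overnight plating. Detection: luminescence, 30 min RT after reagent.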
# [12] = qHTS assay to identify small molecule antagonists of the retinoid-related orphan receptor gamma (ROR-gamma) signaling pathway - cell viability counter screen (AID 1159520); note: nearly all actives have a fitted effect of over 50% in size
# Outline: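 Tet-on ROR gamma CHO cells (1,000/well) were plated 4 hr, given compounds in DMSO for 2 hr at 37 C, then induced with 1 uM final doxycycline for 16 hr. Viability was read as ATP by CellTiter-Glo luminescence after 30 min.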
# [13] = target: Retinoic acid receptor RXR-alpha (Homo sapiens) (UniProt P19793); assay: qHTS assay to identify small molecule agonists of the RXR signaling pathway (AID 1159527; calls by dose curve; note: nearly all actives have a fitted effect of over 35% in size)
# Outline: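 Agonist-mode beta-lactamase reporter assay: HEK 293T RXR-alpha-UAS-bla cells treated 16 hr at 37 C with compounds, 9-cis retinoic acid as positive control. LiveBLAzer FRET substrate, 405 nm excitation, 460/530 nm emission.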
# [14] = qHTS assay to identify small molecule antagonists of the estrogen related receptor (ERR) signaling pathway from Tox21 library - cell viability counter screen (AID 1224834); note: nearly all actives have a fitted effect of over 30% in size; note: potency is the fitted concentration of half-maximal effect
# Outline: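 Viability readout (CellTiter-Fluor fluorescence, 30 min at 37 C) multiplexed with the ERR assay; cells treated 17.5 h at 37 C with compounds delivered in DMSO.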
# Retinoic acid receptor RXR-alpha (Homo sapiens), sequence (P19793 whole entry, looked up): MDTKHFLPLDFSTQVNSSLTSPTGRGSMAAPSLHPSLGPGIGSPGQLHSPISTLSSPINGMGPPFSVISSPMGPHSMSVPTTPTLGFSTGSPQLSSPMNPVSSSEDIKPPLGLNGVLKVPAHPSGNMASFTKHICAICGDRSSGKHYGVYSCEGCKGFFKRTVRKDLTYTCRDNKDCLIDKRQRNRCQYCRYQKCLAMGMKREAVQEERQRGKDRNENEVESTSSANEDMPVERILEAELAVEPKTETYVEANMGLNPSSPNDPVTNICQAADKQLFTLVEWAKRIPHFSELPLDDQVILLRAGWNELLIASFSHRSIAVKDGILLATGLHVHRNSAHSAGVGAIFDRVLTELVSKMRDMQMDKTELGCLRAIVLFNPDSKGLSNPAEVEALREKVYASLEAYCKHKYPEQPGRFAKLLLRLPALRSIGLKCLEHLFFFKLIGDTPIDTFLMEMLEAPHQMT
Structure (SMILES),Potency [1],Potency [2],Potency [3],Potency [4],Potency [5],Potency [6],Potency [7],Potency [8],Potency [9],Potency [10],Potency [11],Potency [12],Potency [13],Potency [14]
CCCc1ccc(OCC(=O)N2CCN(C(=O)COc3ccc(CCC)cc3OC)CC2)c(OC)c1,inactive,inactive,inactive,inactive,inactive,inactive,inactive,,,,,,,
CCCCCC(C)OC(=O)COc1ccc(Cl)c2cccnc12 (stereo not drawn),inactive,inactive,inactive,inactive,34.7 µM (active),,inactive,inactive,11 µM (active),inactive,inactive,,,
Cc1cc(C(C#N)c2ccc(Cl)cc2)c(Cl)cc1NC(=O)c1cc(I)cc(I)c1O (stereo not drawn),inactive,inactive,inactive,inactive,inactive,,inactive,29.8 µM (active),,,,,,
COC(=O)Nc1nc2ccc(C(=O)c3ccccc3)cc2[nH]1,inactive,inactive,inactive,inactive,inactive,,inactive,inactive,inactive,inactive,inactive,,,
O=C(O)c1ccc2cc(C(=O)O)ccc2c1,inactive,inactive,inactive,,inactive,inactive,inactive,inactive,inactive,inactive,inactive,inactive,inactive,inactive
COC(=O)c1ccccc1OC,inactive,inactive,inactive,,inactive,inactive,inactive,inactive,inactive,inactive,inactive,inactive,inactive,
CCCC(=O)OC(C)(C)Cc1ccccc1,,inactive,inactive,,inactive,inactive,inactive,inactive,inactive,inactive,inactive,inactive,inactive,inactive
Cc1ccc(-c2ccccc2)cc1,,inactive,inactive,,inactive,inactive,inactive,inactive,inactive,inactive,inactive,inactive,inactive,inactive
CC1=Nc2ccccc2C1(C)C,inactive,inactive,inactive,inactive,inactive,,,17.2 µM (active),inactive,,,,,inactive
OC12N=C(c3ccccc3)SC1Cc1cc(Cl)ccc12 (stereo not drawn),inactive,inactive,inactive,inactive,inactive,,inactive,inactive,54.9 µM (active),inactive,1.22 µM (active),,,
Nc1cc(Cl)c(O)c(Cl)c1,inactive,inactive,inactive,inactive,,,inactive,68.6 µM (active),inactive,,,,,inactive
CC(CO)Oc1ccccc1 (stereo not drawn),,inactive,inactive,,inactive,inactive,inactive,inactive,inactive,inactive,inactive,inactive,inactive,inactive
S=C([S-])NCCNC(=S)[S-].S=C([S-])NCCNC(=S)[S-].[Mn+2].[Zn+2],inactive,inactive,inactive,inactive,inactive,,inactive,,inactive,,,,,
CCCCCCCCCCCCOCCOCCOCCOCCOCCOCCOCCOCCOCCO,10.7 µM (active),inactive,inactive,inactive,,,,,16.9 µM (active),,,,,26.6 µM (active)
CCC(=O)C(=O)CC,inactive,inactive,inactive,,inactive,inactive,inactive,inactive,inactive,inactive,inactive,inactive,inactive,inactive
O=[N+]([O-])c1ccc(O)cc1C(F)(F)F,,inactive,inactive,inactive,inactive,inactive,inactive,7.7 µM (active),,,inactive,,,
CCCCCc1ccc(Cl)cc1,inactive,inactive,inactive,,inactive,inactive,inactive,inactive,inactive,inactive,inactive,inactive,inactive,
CCCCCCCCCCCCOC(=O)c1ccc(O)cc1,inactive,inactive,inactive,inactive,55.4 µM (active),,inactive,inactive,inactive,,,,inactive,
Nc1ccc(NCCO)c([N+](=O)[O-])c1,inactive,inactive,inactive,inactive,inactive,inactive,,,inactive,,inactive,,inactive,
CCCCNS(=O)(=O)c1ccc(C)cc1,inactive,inactive,inactive,,inactive,inactive,inactive,inactive,inactive,inactive,inactive,inactive,inactive,inactive
CCCC(=O)OCCc1ccccc1,inactive,inactive,inactive,,inactive,inactive,inactive,inactive,inactive,inactive,inactive,inactive,inactive,inactive
CC(C)CCOC(=O)/C=C/c1ccccc1,inactive,inactive,inactive,,inactive,inactive,inactive,inactive,inactive,inactive,10.9 µM (active),inactive,inactive,inactive
NC(=S)NC(N)=S,,inactive,inactive,inactive,inactive,,inactive,inactive,inactive,inactive,,,,inactive
